# Several values for one entry are separate records, joined by “and”; a condition that tells them apart may be missing. Equal values may be shown once.
# Experiment: qHTS profiling of the MIPE4 collection as inhibitors of Plasmodium falciparum (DD2) proliferation (AID 743345)
# Conditions: P. falciparum Dd2 in erythrocytes, SYBR Green DNA, 72 h; at 28.5 µM (top of the series) unless noted
# Excerpt: Plasmodium falciparum is a virulent malarial parasite that kills 1-2 million people worldwide each year. Transmitted by mosquitoes, the sporozoite form of the parasite enters the blood stream to infect hepatocytes, where they become merozoites that infect red blood cells (erythrocytes). Within erythrocytes, merozoites begin a […] cycle of growth and division, after which the parasite is released to infect new red blood cells. Gametocytes, which form within erythrocytes as well, circulate in the bloodstream and are ingested by the mosquito, thereby completing the life cycle. To profile malarial isolates for differential chemical responses and to identify inhibitors of malarial growth, an assay that measures P. falciparum growth and replication within erythrocytes was employed. This assay uses a DNA binding fluorescent dye (SYBR Green) to detect parasite DNA following cell lysis. Because mature erythrocytes lack DNA, only Plasmodium-derived DNA is detected.
# The SYBR Green viability assay was adapted from a method described previously (Plouffe et al., 2008). For screening 3 ul culture medium was dispensed into 1536 well black clear bottom plates (Aurora Biotechnologies) using a Multidrop Combi (Thermo Fisher Scientific Inc.), 23 nL compounds in DMSO were added by a pin tool (Kalypsys), and 5 ul of erythrocytes infected with P. falciparum (0.3% parasitemia, 2.5% hematocrit final concentration) were added. The plates were incubated at 37 C in a humidified incubator in 5% CO2 for 72 h, and 2 ul lysis buffer (20 mM Tris HCl, 10 mM EDTA, 0.16% saponin, 1.6% triton X, 10X SYBR Green I supplied as 10,000X […] by Invitrogen) was added to each well. The plates were mixed for 25 sec with gentle shaking and incubated overnight at room temperature in the dark. The following morning, fluorescence intensity at 485(14) nm excitation and 535(25) nm emission wavelengths was measured on an EnVision (Perkin Elmer) plate reader. Plate reads were normalized relative to the control inhibitor (0.29 uM artemisinin) and vehicle (DMSO) wells present on each plate and then corrected by an algorithm using vehicle-only control plates at the beginning and end of the compound plate stack.
row,Compound,"parasite growth remaining, % of DMSO control (lower = more inhibition)"
1,O=C(CCN1CCN(C(=O)OCc2cc(Cl)cc(Cl)c2)CC1)c1ccc2[nH]c(=O)oc2c1,103%
2,Cc1ccc(Nc2cc(-c3cccc(N4C(=O)c5ccccc5C4=O)c3)ncn2)cc1NS(C)(=O)=O,83.3%
3,O=C1NC(=O)C(=Cc2ccc3nccnc3c2)S1,92.6% [at 9.64 µM]
4,COCCOc1nc(-c2ccc(Cl)c(Cl)c2)n(-c2ccc(NC(=O)CCl)cc2)n1,64%
5,O=C(Nc1ccccc1Br)N[C@@H]1CCN(c2ccc(C(F)(F)F)cn2)C1,96.2%
6,C[C@@H](O)[C@H]1C(=O)N2C(C(=O)O)=C(S[C@@H]3CN[C@H](C(=O)N(C)C)C3)[C@H](C)[C@H]12,102% [at 9.64 µM]
7,O=C(NCc1ccncc1)C12C[C@H]3C[C@@H](C1)CC(c1ccc(Cl)cc1)(C3)C2,93.6%
8,N[C@H](CSC(c1ccccc1)(c1ccccc1)c1ccccc1)C(=O)O,86.8%
9,CC(=NNC(=S)N1CCC1)c1ccccn1,5.88%
10,COc1ccc(-c2coc3cc(O)ccc3c2=O)cc1,8.21%
11,CC(C)n1nc(-c2ccc3oc(N)nc3c2)c2c(N)ncnc21,9.14%
12,CO[C@H]1C[C@@H]2CC[C@@H](C)[C@@](O)(O2)C(=O)C(=O)N2CCCC[C@@H]2C(=O)O[C@H]([C@H](C)C[C@@H]2CC[C@H](OP(C)(C)=O)[C@H](OC)C2)CC(=O)[C@H](C)C=C(C)[C@@H](O)[C@@H](OC)C(=O)[C@H](C)C[C@H](C)C=CC=CC=C1C,6.6%
13,O=c1[nH]cnc2c1ncn2[C@H]1CC[C@@H](CO)O1,97.1%
14,O=C1Nc2ccc(Cl)cc2C(C#CC2CC2)(C(F)(F)F)O1 (stereo not given),76%
15,COc1cc2nc(-c3ccc(N4CCN(C)CC4)cc3)nc(NCCN3CCOCC3)c2cc1OC,4.83%
16,C[C@H](NC(=O)c1sccc1OCc1ccc(Cl)cc1)c1ccccc1,14.8%
17,COc1ccc(C2Sc3ccccc3N(CCN(C)C)C(=O)C2OC(C)=O)cc1 (stereo not given),81% and 97.9%
18,COc1ccc2c3c1OC1C[C@@H](O)C=C[C@@]31CCN(C)C2 (stereo not given in full),100%
19,CC[C@@]1(O)C[C@H](O[C@H]2C[C@H](N(C)C)[C@H](O[C@H]3C[C@H](O)[C@H](O[C@H]4CCC(=O)[C@H](C)O4)[C@H](C)O3)[C@H](C)O2)c2c(cc3c(c2O)C(=O)c2c(O)cccc2C3=O)[C@@H]1C(=O)OC,4.79%
20,CC=CC[C@@H](C)C(=O)[C@H]1C(=O)N[C@@H](C(C)C)C(=O)N(C)CC(=O)N(C)[C@@H](CC(C)C)C(=O)N[C@@H](C(C)C)C(=O)N(C)[C@@H](CC(C)C)C(=O)N[C@@H](C)C(=O)N[C@H](C)C(=O)N(C)[C@@H](CC(C)C)C(=O)N(C)[C@@H](CC(C)C)C(=O)N(C)[C@@H](C(C)C)C(=O)N1C,93.4%

row,Compound,"parasite growth remaining, % of DMSO control (lower = more inhibition)"
1,CC(=O)OC1C(C)OC(Oc2c(-c3ccc(O)cc3)oc3cc(O)cc(O)c3c2=O)C(O)C1OC(C)=O (stereo not given),72.5%
2,COc1cc(NC(=O)c2ccc(-c3ccc(Cl)cc3)o2)cc(OC)c1,97.8%
3,CC(C)C(=O)Oc1ccc(CO)cc1[C@H](CCN(C(C)C)C(C)C)c1ccccc1,40.7%
4,O=c1cc(N2CCOCC2)oc2c(-c3cccc4c3sc3ccccc34)cccc12,28.4%
5,COc1ccc2cc(-c3nc(-c4ccc(S(C)=O)cc4)[nH]c3-c3ccncc3)ccc2c1 (stereo not given),9.3%
6,CS(=O)c1ccc(-c2nc(-c3ccc(F)cc3)c(-c3ccncc3)[nH]2)cc1 (stereo not given),26.4% [at 57.5 µM]
7,OC[C@H]1O[C@@H](n2cnc3c2NC=NC[C@@H]3O)C[C@H]1O,92.5%
8,O=C(O)c1c(Cl)c(Cl)c(Cl)c(Cl)c1-c1c2cc(I)c(=O)c(I)c-2oc2c(I)c(O)c(I)cc12,97.1%
9,O=c1c(-c2ccc(O)cc2)coc2cc(O)ccc12,102%
10,NC(=O)NN=Cc1ccc([N+](=O)[O-])o1,48.9%
11,COc1cc2ncnc(-n3nc(-c4ccccn4)nc3N)c2cc1OC,31.2%
12,C=CCc1ccc(O)c(-c2ccc(O)c(CC=C)c2)c1,75.6%
13,NC(CO)(CO)CCc1ccc(Sc2cccc(OCc3ccccc3)c2)cc1Cl,8.96%
14,O=C(Nc1cccc(Br)c1)c1cccc(S(=O)(=O)N2CCCCCC2)c1,51.8%
15,CC[C@H]1OC(=O)[C@H](C)[C@@H](O[C@H]2C[C@@](C)(OC)[C@@H](O)[C@H](C)O2)[C@H](C)[C@@H](O[C@@H]2O[C@H](C)C[C@H](N(C)C)[C@@H]2O)[C@](C)(O)C[C@@H](C)CN(C)[C@H](C)[C@@H](O)[C@]1(C)O,24.6%
16,CC(=Cc1ccccc1)C=C1SC(=S)N(CC(=O)O)C1=O,102%
17,c1ccc2c(-c3cnn4cc(-c5ccc(N6CCNCC6)cc5)cnc34)ccnc2c1,5.98%
18,CC1(C)CCC(CN2CCN(c3ccc(C(=O)NS(=O)(=O)c4ccc(NCC5CCOCC5)c([N+](=O)[O-])c4)c(Oc4cnc5[nH]ccc5c4)c3)CC2)=C(c2ccc(Cl)cc2)C1,76.7%
19,Cc1ccccc1C(C(=O)NC1CCCCC1)N(C(=O)Cn1ccnc1C)c1cccc(F)c1 (stereo not given),36.3%
20,CC1(C)CCC[C@@]2(C)[C@@H]1CC[C@@]1(C)OC(=O)C[C@H]21,136%
